About 3,700 (7%) of roughly 53,000 sequences were called active. Many of the other results were omitted from the sample, so actives are more common in it than they were. Unmarked numbers belong to inactive results.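 How the source made its calls: active means gene knockdowns whose robust z-score for IL-1 alpha signal is at least 2 or at most -2, so actives lie on both sides; inactive means the rest.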
assay: Components of the Cytosolic LPS Sensing Pathway: Gene Identification via Genome-wide siRNA Screen; conditions: RAW264.7 macrophages, IL-1a HTRF, actives lie on both sides, screened at 100 nM (by protocol), cells primed 5 h with Pam3CSK4 first;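 further: robust z of the log signal after scaling to non-targeting control siRNA wells of the plate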
Procedure, shortened: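 Knockdown: 100 nM siRNA, 48h, RAW264.7. Stimulation: Pam3CSK4 5 h, then LipidA via TransIT-TKO 24 h. Output: supernatant IL-1a HTRF, negative-control-normalized, log robust z-score; viability by CellTiter-Glo.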

| Sequence | z-score |
| --- | --- |
| GGUUCUAAAUCAGAAGUGCTT against Tyw5 | -2.08 (active) |
| GGAUUGAGAAAAUCUACAUTT against Tnfrsf8 | 0.505 |
| GGGUGUUGAAAGACUUUUATT against Tnks | -0.122 |
| GGCCAAAUGAAGUCAAAAGTT against Srsf12 | -0.212 |
| GGACAAAAUCACCUCACUUTT against Olfr1135 | -3.29 (active) |
| GGAAAUGUAGUGAAGGGUGTT against Ndfip2 | 2.03 (active) |
| GGCUUGUUUCCAAAAUAGGTT against Rflna | 0.327 |
| GCAUUCAAUCUGCAGAGGGTT against Olfr888 | -2.48 (active) |
| GGAGAAAUGUCAGUGCGAUTT against Mlc1 | 0.431 |
| GGUGCAUGCACUGAAGAAGTT against Mpv17 | 1.39 |
| GGCAGGCAGAAAGCUUUGUTT against Olfr1054 | 1.8 |
| GGAGAGGAGUUCUUCAUUCTT against Adamts1 | -1.38 |
| CCCGUUCAAGCAAUUACAUTT against G2e3 | -1.05 |
| GCCAACCUCUGUGUGUAUUTT against Olfr1263 | 0.799 |
| GGGAGAGAUGUCAUUGCACTT against Eif4a3 | -1.9 |
| GGAAUCAAAGAUGGAGAGGTT against Galnt3 | -0.409 |
| GGUACAUGAUUACCAGCCUTT against Sdk2 | -2.26 (active) |
| GCAGGUACUAUUUGUGACGTT against Olfr30 | 1.07 |
| GCUGGACCCACACAAAAAGTT against Rhbdl3 | -0.0513 |
| GCCCAUGUUUGUGAGGGUUTT against Fem1al | -0.0893 |
| GGCAUCAAAAAGCAGACAATT against Erich2 | -1.98 |
| GGCACUGCACUUUAACAUATT against Serpinb7 | -0.402 |

| Sequence | z-score |
| --- | --- |
| GCGGUUCCAAGAUUGUUGUTT against Armc8 | 0.109 |
| GCCUUACAUGAGCCCAUGUTT against Olfr550 | -1.96 |
| GGCCUAUCUUGUUUAUUUGTT against Tgtp1 | -0.316 |
| CCCAUGAACCUUAUUUGAATT against Ino80c | -0.268 |
| CCACUUCAGUAUUUGGCUUTT against Tas2r137 | -0.404 |
| GCAGCUUAAGUUGCCCAAGTT against Aatk | -0.27 |
| GGAUCUGGCGGUUACUAAGTT against Gm867 | 0.776 |
| GCGAUUGGCAGAUUGCUACTT against Tmem47 | 1.01 |
| CGCACAGAGAAUAAGGGAATT against Tcta | 0.843 |
| GGCCAUUUCUUUCAUAGAUTT against Dusp6 | 0.509 |
| GGUCCUGACUGGAUACCUGTT against Ece1 | 4.19 (active) |
| GGAGUUGAUUGAAAUCAUCTT against Atp5c1 | 0.466 |
| GCAGAUCGCAAAAGAUCCUTT against Nppa | 0.69 |
| CGGGCAGCUAGAUUUCCAATT against S100a11 | 2.86 (active) |
| CCUACUCUGGUAAAACCUUTT against Immp1l | -0.365 |
| GCAGCAUCCAACUUCCGCUTT against Ffar2 | 3.35 (active) |
| CCUCAGGAUACAGACCCACTT against Frg2f1 | -0.35 |
| GGUUAUAUCCAUGUGACACTT against Nkg7 | -1.15 |
| GGAACAACAUUGUUCUAAATT against Fstl5 | 0.759 |
| GGAUCAUCAAGAUAUAGAUTT against Trpm7 | 2.44 (active) |
| GGUGGAAUGAGGAAACAACTT against Cck | -0.945 |
| GCUCUAUGGAUCCUUGGAGTT against Zfp574 | 0.772 |

| Sequence | z-score |
| --- | --- |
| GCCACGACACGAUGACAUATT against Plcxd1 | 0.918 |
| GGAGACUUUCCAUUUGAAGTT against Fnbp1l | -0.188 |
| GCAUUCCAACGGAUUUAAUTT against Dag1 | 2.21 (active) |
| GGCAUUUCGUGGAUCACCGTT against Mtg2 | -1.56 |
| GGCAACAGUACCAAAGACATT against Rps24 | 0.483 |
| CACGACCUAGGUGUGACCATT against Arrdc2 | -2.31 (active) |
| GGAGAGGAAAAUUGUAUUUTT against Alox12 | -0.037 |
| GGAGCAAAGCUAAAUGUUGTT against Far1 | -0.476 |
| GGAUCUUUUCAGGUUCUAATT against Olfr659 | 0.377 |
| GCCAUCUGCUUUAACCUCUTT against Aebp2 | 0.238 |
| CCGUCCCUAUGAAAUCAGCTT against Lrat | 2.28 (active) |
| GGAGUGAUCAUCUAUAAUUTT against Rnf133 | 2.12 (active) |
| GGAGUGUUGGAUGCUACCATT against Ache | -1.12 |
| GGUGCAAGAUAGUACGAUGTT against Gle1 | -0.649 |
| GGAUGUCUGACUCAGGUCUTT against Olfr829 | 0.0622 |
| GGAAGUGGCGAGGUUCUAUTT against Folr1 | 0.782 |
| GGAAGACUACAUAAGAGACTT against Cxcl9 | 0.103 |
| GCUGAUAAACAUCAGCUACTT against Zdhhc23 | 4.01 (active) |
| GGACCAUCCUACAUCGGUCTT against Fpgs | 1.02 |
| GGAAACUUCCCUUCCUAACTT against Snrpc | -0.397 |
| CCUCAUAUAUCCCUAAUUATT against Camk1g | -0.982 |
| GGAUGCACUGAGGAACUCATT against Atg101 | -0.573 |

| Sequence | z-score |
| --- | --- |
| GCUAGAGGUGACUGAUGUCTT against Tti1 | -1.26 |
| GGCUUAAGGACAAGAAGAUTT against Gsn | -0.747 |
| GGAGCUUCUAGACUGUACCTT against Lrmp | 2.03 (active) |
| GGUUUACCCAUCUUGGCCATT against Vwf | -0.501 |
| GCUUUACCUGCAUAUUCCATT against Nradd | -2.04 (active) |
| GGGCAAUUUGGAGCUUACCTT against Erbb2 | -0.952 |
| CCUGUAGGAGUGACUUCCUTT against Crbn | 0.223 |
| GGAGUGUAUGCAGAAGUUUTT against Dnajc24 | 1.49 |
| GAUCCCUGGAUUGUGGAGUTT against 2310057N15Rik | 0.26 |
| GGAGAAAGAGCAGAGUCUGTT against Cep250 | -2.04 (active) |
| CCAAGCUAUUGGCCCUGACTT against Defb38 | 0.251 |
| CCUCACCAAACCUUGUUGATT against Cd300lg | -1.57 |
| GGUCCUGAAGAUACAUAUUTT against Taf2 | -2.42 (active) |
| GCACAGCGGUAAACAAAAUTT against Ywhaz | -0.00575 |
| GGGCUUUAGCCUGAGCGAUTT against Gpc1 | -0.916 |
| GGGUUGAUUGACGAAGCCATT against Fga | -1.75 |
| GGCUGGUUUACAACAGAACTT against Pla2g15 | -0.647 |
| CCUAACCAUCGACUUCUUCTT against Wfs1 | -0.189 |
| GGGCCAUAAGAUCUGUACUTT against Ccl24 | 0.472 |
| GGGUUGGUAUAGCUUUCAGTT against Zfp619 | -0.948 |
| GGCAUACCGUAAAAGUGGCTT against Olfr73 | -1.95 |
| GCAUUGAGAUGAGAGCCUATT against Uroc1 | -0.167 |

| Sequence | z-score |
| --- | --- |
| GGAAUGUACCCAUAAAAGUTT against Nudt19 | 0.988 |
| GGUUUGUGGUGGUAUUUAATT against Man2a2 | 2.47 (active) |
| GGUGGACUCAUUCUAAUACTT against Nudt1 | -1.06 |
| GACUAAACAGAUCUUCUCUTT against Klra15 | -0.651 |
| CCAUCUAGUGCUGUAUUUCTT against Rnf215 | 0.67 |
| GGAGAUCCAGGCAAUUUUUTT against Pink1 | 0.779 |
| GGGCUAGAGGAAAACGAAATT against Crot | 1.64 |
| GGUCUUAUUUUGAAGUGUUTT against Cybb | 0.013 |
| GGGCUGCUCACAAUUUAUATT against Tmem135 | 1.17 |
| GGACCACCUAAGUUUAAGCTT against Pde6g | -0.557 |
| GGAAAAAUUGAAGUUGAUCTT against Iqcj | -1.35 |
| CGACCAAAAUCAAAACAGCTT against Defb12 | -0.093 |
| GGUAAAAUUCCAGAGUUGUTT against Serpinb9 | -0.412 |
| GCUGUGAAAACGCAGUUACTT against Ccser2 | 1.77 |
| CCCAUGUUUAUGUUGCUGATT against Olfr467 | 0.251 |
| GCUGAAAAUAUACCAUUCATT against Colec10 | -0.798 |
| GGUUUCGUAUAAAUUCUCUTT against Ank | 1.53 |
| GGAAGAAGUAGCUAAAAACTT against Entpd4 | 0.488 |
| GGAUAUCAAAGACAAAGCATT against Vps53 | -2.58 (active) |
| CCGAGCUAGAUCAGCUAUUTT against Mertk | -1.45 |

From PubChem BioAssay AID1508600 (Functional Genomics Laboratory (NCATS/FGL), 2020)
